The text below walks through data of ChEMBL document CHEMBL1961873, “Compounds: GSK PKIS; Assays: Nanosyn kinase panel” (2012).

Test [1] deals with T1, Mitogen-activated protein kinase 12 (Homo sapiens) (UniProt P53778).
T1 sequence (whole entry): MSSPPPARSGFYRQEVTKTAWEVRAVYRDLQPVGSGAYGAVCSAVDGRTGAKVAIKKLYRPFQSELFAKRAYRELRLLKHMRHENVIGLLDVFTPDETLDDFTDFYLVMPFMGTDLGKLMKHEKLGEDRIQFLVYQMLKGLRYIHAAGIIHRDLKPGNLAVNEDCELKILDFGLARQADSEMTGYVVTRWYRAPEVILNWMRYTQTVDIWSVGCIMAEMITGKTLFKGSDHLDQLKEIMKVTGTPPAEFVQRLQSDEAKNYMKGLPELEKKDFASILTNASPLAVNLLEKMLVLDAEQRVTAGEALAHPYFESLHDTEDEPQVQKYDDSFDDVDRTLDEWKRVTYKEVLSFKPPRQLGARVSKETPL
To be noted: at 1 µM.

In test [2] the target is SRSF protein kinase 1 (Homo sapiens) (UniProt Q96SB4). To be noted: at 0.1 µM.
The target is the same in test [3]. The note with it: at 1 µM.
For test [4], the target named is Phosphatidylinositol 4,5-bisphosphate 3-kinase catalytic subunit alpha isoform (Homo sapiens) (UniProt P42336). The note with it: at 0.1 µM.
Test [5] has the same target. To be noted: at 1 µM.
Test [6] concerns the target T2, Phosphatidylinositol 4,5-bisphosphate 3-kinase catalytic subunit delta isoform (Homo sapiens) (UniProt O00329).
T2 sequence (whole entry): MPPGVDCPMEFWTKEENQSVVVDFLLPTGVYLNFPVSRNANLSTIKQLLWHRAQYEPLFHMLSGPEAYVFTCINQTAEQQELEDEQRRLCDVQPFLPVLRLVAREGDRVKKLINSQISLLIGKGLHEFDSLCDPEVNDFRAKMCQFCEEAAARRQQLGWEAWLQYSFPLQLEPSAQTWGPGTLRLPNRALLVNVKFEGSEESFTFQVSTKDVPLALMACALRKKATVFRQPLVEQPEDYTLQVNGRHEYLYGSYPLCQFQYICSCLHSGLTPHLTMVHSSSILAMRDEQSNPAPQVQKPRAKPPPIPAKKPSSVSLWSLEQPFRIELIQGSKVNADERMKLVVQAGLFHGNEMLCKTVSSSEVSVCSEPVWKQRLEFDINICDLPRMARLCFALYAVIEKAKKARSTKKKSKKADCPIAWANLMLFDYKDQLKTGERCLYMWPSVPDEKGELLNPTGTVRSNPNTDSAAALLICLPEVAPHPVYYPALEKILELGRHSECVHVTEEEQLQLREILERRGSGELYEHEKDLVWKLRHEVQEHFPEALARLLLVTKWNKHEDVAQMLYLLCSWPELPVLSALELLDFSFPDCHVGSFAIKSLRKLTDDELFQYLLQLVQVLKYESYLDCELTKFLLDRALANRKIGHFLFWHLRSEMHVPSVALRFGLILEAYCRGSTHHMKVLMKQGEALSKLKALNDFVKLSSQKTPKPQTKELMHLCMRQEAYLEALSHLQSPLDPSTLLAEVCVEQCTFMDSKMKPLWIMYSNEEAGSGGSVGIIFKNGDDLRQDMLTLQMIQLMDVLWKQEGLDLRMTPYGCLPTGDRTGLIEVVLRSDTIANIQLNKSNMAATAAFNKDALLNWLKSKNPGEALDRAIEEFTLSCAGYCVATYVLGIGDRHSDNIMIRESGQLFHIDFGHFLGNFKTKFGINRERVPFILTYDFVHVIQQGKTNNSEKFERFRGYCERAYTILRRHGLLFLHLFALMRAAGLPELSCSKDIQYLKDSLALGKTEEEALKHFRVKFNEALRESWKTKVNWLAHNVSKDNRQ
To be noted: at 0.1 µM.

In test [7] the target is T2, Phosphatidylinositol 4,5-bisphosphate 3-kinase catalytic subunit delta isoform (Homo sapiens). To be noted: at 1 µM.
The target of test [8] is Phosphatidylinositol 4-kinase beta (Homo sapiens) (UniProt Q9UBF8). To be noted: at 0.1 µM.
The target is the same in test [9]. To be noted: at 1 µM.
The target in test [10] is Sphingosine kinase 1 (Homo sapiens) (UniProt Q9NYA1). To be noted: at 0.1 µM.
For test [11] the target is unchanged. The note with it: at 1 µM.
Test [12] deals with T3, Sphingosine kinase 2 (Homo sapiens) (UniProt Q9NRA0).
T3 sequence (whole entry): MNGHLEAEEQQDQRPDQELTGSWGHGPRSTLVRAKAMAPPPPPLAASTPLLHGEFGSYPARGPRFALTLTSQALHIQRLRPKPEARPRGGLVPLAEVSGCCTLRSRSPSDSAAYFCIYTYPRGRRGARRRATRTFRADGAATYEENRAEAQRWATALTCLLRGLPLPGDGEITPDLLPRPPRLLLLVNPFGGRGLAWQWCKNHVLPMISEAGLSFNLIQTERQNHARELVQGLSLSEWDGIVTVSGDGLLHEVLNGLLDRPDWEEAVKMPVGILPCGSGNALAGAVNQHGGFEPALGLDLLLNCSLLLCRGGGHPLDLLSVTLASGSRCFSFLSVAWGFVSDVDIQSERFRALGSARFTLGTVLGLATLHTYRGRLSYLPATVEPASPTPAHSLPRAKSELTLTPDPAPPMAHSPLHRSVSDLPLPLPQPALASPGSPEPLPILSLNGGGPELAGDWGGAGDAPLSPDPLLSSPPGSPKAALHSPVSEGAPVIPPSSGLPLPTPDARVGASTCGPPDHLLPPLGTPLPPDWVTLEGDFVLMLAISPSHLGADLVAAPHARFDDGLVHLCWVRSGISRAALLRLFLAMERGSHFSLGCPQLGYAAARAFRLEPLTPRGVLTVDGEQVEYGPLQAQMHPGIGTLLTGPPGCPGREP
To be noted: at 0.1 µM.

For test [13], the target named is T3, Sphingosine kinase 2 (Homo sapiens). To be noted: at 1 µM.
Test [14] concerns the target Casein kinase II subunit alpha (Homo sapiens) (UniProt P68400). The note with it: at 0.1 µM.
For test [15] the target is unchanged. To be noted: at 1 µM.
Test [16] has as its target T4, Inhibitor of nuclear factor kappa-B kinase subunit alpha (Homo sapiens) (UniProt O15111).
T4 sequence (whole entry): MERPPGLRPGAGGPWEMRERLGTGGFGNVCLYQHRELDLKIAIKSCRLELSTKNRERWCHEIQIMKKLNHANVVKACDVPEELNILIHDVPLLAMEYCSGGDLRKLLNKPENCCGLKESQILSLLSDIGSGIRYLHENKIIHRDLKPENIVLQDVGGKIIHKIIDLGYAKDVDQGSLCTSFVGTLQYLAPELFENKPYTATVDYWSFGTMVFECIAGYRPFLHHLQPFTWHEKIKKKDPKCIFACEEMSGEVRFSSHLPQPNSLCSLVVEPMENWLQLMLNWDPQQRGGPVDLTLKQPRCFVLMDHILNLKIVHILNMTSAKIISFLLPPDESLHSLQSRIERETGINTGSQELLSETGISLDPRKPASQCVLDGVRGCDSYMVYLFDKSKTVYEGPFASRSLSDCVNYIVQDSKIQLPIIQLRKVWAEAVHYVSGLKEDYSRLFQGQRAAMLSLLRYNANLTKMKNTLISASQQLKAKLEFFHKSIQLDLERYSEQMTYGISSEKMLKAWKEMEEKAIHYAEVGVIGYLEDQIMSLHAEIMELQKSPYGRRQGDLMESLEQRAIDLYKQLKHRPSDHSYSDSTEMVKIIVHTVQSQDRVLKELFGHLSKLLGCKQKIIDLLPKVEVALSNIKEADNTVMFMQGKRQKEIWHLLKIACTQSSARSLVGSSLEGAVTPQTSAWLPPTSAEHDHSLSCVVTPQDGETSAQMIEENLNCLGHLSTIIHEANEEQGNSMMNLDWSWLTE
To be noted: at 0.1 µM.

The target of test [17] is T4, Inhibitor of nuclear factor kappa-B kinase subunit alpha (Homo sapiens). To be noted: at 1 µM.
The target in test [18] is T5, Inhibitor of nuclear factor kappa-B kinase subunit beta (Homo sapiens) (UniProt O14920).
T5 sequence (whole entry): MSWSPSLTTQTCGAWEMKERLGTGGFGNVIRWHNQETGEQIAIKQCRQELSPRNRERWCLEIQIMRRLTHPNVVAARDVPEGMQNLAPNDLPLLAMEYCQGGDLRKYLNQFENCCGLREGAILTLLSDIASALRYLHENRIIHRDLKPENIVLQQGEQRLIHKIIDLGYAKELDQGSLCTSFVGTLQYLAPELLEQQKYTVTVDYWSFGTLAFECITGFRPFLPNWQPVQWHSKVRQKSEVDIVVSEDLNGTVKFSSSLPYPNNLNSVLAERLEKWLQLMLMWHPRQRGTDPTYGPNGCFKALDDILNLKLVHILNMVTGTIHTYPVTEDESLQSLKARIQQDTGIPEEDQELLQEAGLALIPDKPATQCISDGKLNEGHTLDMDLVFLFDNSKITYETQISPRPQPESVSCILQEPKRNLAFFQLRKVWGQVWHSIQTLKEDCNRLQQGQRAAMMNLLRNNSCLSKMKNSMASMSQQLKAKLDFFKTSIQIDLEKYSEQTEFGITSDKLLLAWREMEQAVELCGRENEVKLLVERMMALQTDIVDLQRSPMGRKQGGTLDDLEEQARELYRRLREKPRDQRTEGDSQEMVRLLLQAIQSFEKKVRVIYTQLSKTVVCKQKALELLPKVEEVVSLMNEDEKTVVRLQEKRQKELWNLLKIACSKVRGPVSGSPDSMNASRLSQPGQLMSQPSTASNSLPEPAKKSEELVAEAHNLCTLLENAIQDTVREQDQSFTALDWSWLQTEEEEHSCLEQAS
To be noted: at 0.1 µM.

The target in test [19] is T5, Inhibitor of nuclear factor kappa-B kinase subunit beta (Homo sapiens). The note with it: at 1 µM.
The target of test [20] is T6, Inhibitor of nuclear factor kappa-B kinase subunit epsilon (Homo sapiens) (UniProt Q14164).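 Further: mean inhibition of IKKε reported, from the GSK PKIS dataset.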
T6 sequence (whole entry): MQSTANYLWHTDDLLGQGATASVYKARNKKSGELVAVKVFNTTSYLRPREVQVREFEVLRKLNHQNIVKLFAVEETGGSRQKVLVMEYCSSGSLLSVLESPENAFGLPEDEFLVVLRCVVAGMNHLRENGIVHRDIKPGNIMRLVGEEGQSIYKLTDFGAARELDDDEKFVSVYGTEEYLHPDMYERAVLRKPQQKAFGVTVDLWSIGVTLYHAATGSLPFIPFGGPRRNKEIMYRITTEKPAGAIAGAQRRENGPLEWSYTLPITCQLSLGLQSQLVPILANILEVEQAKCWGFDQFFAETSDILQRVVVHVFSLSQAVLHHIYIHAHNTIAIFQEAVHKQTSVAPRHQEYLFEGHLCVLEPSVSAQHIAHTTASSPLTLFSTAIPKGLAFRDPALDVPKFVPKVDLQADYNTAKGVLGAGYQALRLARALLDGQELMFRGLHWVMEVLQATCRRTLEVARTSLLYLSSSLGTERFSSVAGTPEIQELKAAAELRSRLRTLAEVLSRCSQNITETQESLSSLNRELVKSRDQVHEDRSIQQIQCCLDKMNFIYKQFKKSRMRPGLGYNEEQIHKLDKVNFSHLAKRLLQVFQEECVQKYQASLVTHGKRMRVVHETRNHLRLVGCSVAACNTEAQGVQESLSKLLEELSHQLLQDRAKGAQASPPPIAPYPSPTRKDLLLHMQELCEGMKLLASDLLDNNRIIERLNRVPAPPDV
To be noted: at 0.1 µM.

SRSF protein kinase 1 (Homo sapiens), sequence (Q96SB4 whole entry): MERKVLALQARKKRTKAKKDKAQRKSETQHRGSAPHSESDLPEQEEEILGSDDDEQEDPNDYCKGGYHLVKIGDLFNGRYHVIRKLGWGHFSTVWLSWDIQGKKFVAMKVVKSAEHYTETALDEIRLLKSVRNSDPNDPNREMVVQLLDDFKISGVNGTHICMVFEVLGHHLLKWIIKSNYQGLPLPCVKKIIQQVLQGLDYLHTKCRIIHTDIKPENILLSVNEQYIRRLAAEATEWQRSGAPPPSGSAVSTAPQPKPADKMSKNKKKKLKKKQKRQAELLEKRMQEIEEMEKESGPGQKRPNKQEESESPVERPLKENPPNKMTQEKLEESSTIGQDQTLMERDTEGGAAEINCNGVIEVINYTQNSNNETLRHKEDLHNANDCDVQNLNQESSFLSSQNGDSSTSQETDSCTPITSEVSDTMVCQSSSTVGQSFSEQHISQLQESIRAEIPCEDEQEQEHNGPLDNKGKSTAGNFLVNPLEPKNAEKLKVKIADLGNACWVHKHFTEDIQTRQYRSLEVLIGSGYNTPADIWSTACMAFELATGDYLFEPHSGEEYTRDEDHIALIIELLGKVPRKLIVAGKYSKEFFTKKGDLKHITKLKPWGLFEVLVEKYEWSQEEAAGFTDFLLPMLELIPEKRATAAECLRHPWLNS
Casein kinase II subunit alpha (Homo sapiens), sequence (P68400 whole entry, looked up): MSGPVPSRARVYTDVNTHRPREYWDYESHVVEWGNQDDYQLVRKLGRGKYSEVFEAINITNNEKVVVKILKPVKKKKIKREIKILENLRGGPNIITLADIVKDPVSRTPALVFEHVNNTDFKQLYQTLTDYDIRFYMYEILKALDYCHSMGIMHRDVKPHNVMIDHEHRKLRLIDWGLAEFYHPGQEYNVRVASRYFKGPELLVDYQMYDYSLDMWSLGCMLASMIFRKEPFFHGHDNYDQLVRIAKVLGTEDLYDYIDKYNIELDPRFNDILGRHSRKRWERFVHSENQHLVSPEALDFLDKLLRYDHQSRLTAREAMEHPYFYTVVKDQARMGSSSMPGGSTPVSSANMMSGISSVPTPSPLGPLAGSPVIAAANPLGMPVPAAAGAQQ
Phosphatidylinositol 4,5-bisphosphate 3-kinase catalytic subunit alpha isoform (Homo sapiens), sequence (P42336 whole entry, canonical isoform): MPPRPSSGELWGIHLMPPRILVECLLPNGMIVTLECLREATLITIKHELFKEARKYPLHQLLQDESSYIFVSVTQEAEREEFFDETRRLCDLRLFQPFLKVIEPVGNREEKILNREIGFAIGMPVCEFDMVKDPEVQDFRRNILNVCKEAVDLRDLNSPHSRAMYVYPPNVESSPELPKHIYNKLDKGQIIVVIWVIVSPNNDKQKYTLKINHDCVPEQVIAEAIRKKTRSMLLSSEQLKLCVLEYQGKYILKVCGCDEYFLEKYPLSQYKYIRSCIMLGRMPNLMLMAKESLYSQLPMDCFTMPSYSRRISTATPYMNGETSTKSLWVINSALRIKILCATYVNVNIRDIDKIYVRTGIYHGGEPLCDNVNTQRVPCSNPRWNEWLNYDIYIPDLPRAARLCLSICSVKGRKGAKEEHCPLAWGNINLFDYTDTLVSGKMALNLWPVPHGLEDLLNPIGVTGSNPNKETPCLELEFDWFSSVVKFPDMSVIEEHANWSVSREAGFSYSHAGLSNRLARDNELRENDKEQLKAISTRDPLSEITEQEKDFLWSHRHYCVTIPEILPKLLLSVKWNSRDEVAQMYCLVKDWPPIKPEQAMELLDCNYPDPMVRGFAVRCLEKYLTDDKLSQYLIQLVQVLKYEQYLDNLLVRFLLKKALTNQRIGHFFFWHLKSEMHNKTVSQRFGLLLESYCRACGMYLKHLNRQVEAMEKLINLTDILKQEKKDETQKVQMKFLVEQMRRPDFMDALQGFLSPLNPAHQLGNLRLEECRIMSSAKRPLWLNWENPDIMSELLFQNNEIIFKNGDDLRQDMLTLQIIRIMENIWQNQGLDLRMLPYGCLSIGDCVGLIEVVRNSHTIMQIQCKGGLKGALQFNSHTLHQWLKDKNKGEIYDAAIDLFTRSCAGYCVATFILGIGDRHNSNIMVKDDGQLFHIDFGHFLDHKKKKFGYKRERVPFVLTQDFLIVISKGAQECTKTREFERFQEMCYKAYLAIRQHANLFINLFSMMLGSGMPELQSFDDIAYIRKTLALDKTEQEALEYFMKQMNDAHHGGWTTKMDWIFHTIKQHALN
Sphingosine kinase 1 (Homo sapiens), sequence (Q9NYA1 whole entry): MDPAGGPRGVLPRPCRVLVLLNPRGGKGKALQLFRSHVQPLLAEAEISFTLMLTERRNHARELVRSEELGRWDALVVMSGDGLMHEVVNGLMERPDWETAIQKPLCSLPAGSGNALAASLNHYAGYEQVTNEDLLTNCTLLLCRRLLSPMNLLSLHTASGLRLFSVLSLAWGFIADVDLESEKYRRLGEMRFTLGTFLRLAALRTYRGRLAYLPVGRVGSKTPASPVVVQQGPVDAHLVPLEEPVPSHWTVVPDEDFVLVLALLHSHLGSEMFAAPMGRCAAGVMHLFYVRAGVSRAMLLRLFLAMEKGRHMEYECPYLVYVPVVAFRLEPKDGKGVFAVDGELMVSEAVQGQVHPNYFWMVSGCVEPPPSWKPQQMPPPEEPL
Phosphatidylinositol 4-kinase beta (Homo sapiens), sequence (Q9UBF8 2-816 limits assumed): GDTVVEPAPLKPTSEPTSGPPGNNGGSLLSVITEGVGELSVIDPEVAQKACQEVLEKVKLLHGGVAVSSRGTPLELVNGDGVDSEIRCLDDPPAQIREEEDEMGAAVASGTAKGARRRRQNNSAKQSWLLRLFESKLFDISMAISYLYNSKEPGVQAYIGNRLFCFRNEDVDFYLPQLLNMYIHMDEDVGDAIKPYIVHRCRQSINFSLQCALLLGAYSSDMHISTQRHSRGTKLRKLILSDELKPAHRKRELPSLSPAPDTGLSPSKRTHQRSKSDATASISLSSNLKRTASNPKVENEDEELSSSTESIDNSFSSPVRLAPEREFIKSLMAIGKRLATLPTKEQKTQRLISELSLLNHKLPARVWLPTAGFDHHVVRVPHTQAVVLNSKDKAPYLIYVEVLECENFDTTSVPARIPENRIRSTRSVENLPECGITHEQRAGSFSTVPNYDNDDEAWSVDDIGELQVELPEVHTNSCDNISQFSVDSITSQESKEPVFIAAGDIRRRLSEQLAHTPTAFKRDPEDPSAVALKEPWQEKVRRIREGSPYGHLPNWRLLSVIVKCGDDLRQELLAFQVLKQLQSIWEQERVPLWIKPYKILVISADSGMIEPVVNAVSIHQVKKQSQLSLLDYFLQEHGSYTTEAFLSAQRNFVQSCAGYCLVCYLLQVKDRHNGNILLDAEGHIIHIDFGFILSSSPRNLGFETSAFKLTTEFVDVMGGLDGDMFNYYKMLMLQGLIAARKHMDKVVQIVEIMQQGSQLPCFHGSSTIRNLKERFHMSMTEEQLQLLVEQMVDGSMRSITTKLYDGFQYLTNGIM

Take `CNC(=O)c1ncccc1Nc1nc(Nc2cc3c(cc2OC)CCCN3C(=O)CN(C)C)nc2[nH]ccc12`: the inhibition in test [1] is 2.94%; in test [2], -1.98%; in test [3], -0.43%; in [4], 3.55%; in test [5] it was 1.58%; in test [6], 1.46%. For the same molecule, the inhibition in test [7] is 4.15%; in [8], -2.24%; in test [9], 1.56%; in test [10] it was 3.95%; in [11], -0.03%; in test [12], -0.11%. The inhibition in test [13] was -1.01%; in test [14], 6.76%; in [15], 22.8%; in test [16] it was 12.9%; in test [17], 7.49%; in test [18], 2.85%. For the same molecule, the inhibition is -0.65% in test [19] and 5.04% in test [20].

As for `CNC(=O)c1cncc(/C=C/c2ccccc2C)c1`, the inhibition in test [1] is 1.72%; in test [2], -0.49%; in test [3] it was 2.3%; in test [4], 2.18%; in test [5], 2.76%; in [6], 1.24%. For the same molecule, the inhibition in test [7] was 0.42%; in [8], -3.61%; in test [9], 7.59%; in test [10], 0.67%; in test [11], 1.15%; in [12], 0%. Moreover, the inhibition in test [13] was 0%; in test [14], 4.87%; in test [15] it was 7.63%; in [16], 1.86%; in [17] it was 2.32%; in test [18], 3.58%. Also, the results for the inhibition in test [19] and in test [20] were 5.04% and 5.9%, respectively.

With `COC(=O)Nc1nc2cc(Oc3ccc(NC(=O)Nc4ccccc4)cc3)ccc2[nH]1`, the inhibition in test [1] was 1.26%; in test [2] it was -2.23%; in test [3] it was -0.94%; in test [4], 3.19%; in [5], 0%; in test [6] it was 0.3%. For the same molecule, the inhibition in [7] was 0.14%; in [8], 3.09%; in test [9], 2.26%; in [10] it was -0.55%; in [11], 3.1%; in test [12] it was -0.28%. The inhibition in test [13] worked out at 0.5%; in test [14], 1.57%; in [15], 7.67%; in test [16], 10.9%; in test [17], 8.6%; in test [18] it was 4.21%. Besides, the inhibition in test [19] came to 5.49%; in test [20] it was 5.85%.

For `COc1cc(N2CCN(C(C)C)CC2)ccc1Nc1nc(Nc2cccc(F)c2C(=O)O)c2cc[nH]c2n1`, the inhibition in test [1] was 1.52%; in [2] it was -1.29%; in test [3] it was 5.69%; in test [4], 2.86%; in [5], 4.42%; in test [6], -0.59%. Moreover, the inhibition in test [7] is -3.11%; in test [8], 2.44%; in test [9], 0.72%; in test [10], -1.3%; in test [11], -1.68%; in test [12], -0.64%. Moreover, the inhibition in test [13] was -0.33%; in [14] it was 6.3%; in test [15], 22.4%; in [16], 4.18%; in [17], 3.93%; in test [18], 6.66%. Besides, the inhibition in test [19] is 8.91%; in test [20], 5.22%.

As a reminder, the inhibition is the change of the read-out against control, counted positive when it falls.
